Cruzain inh noDet – blocks cruzain activity in detergent-free assay | hit rate 2.3% among 200,000 | Potency, µM, for the others: max response, negative = inhibition, actives largely listed as inhibitors | AID 1476 | P25779 | purified cruzain, Z-FR-AMC fluorescence, no detergent;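 also: plate controls were enzyme without inhibitor for no effect and buffer without enzyme for full effect; nearly all actives have a fitted effect of over 40% in size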
Target sequence (P25779 123-467 limits assumed): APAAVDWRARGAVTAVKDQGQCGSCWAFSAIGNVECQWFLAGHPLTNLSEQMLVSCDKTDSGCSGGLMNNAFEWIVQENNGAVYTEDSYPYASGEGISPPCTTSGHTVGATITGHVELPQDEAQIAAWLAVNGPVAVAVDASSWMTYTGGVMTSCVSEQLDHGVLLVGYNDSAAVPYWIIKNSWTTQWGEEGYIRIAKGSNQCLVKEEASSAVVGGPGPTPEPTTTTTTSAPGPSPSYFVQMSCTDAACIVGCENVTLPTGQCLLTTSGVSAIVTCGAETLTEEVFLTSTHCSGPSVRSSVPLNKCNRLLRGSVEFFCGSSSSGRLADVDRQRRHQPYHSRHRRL
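Detergent-free condition (0.00005% Triton X-100) in acetate buffer pH 5.5 with DTT. 1.5 nM enzyme and compound were pre-mixed 15 min, then 2 uM Z-FR-AMC substrate added; reaction progress from fluorescence change between first and third reads (60 s).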
Cruzain Triton – blocks cruzain activity in presence of Triton detergent; P25779; purified cruzain, Z-FR-AMC fluorescence, 0.01% Triton; Potency, µM, for the others: max response, negative = inhibition, usual class: inhibitors; hit rate 0.43% among 200,000;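 also: plate controls were neutral wells for no effect and buffer without enzyme for full effect; nearly all actives have a fitted effect of over 40% in size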
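Cruzain (1.5 nM) preincubated 15 min at RT with compound in 100 mM sodium acetate pH 5.5, 5 mM DTT, 0.01% Triton X-100. Reaction started with 2 uM Z-FR-AMC; AMC fluorescence (ex 360/em 450 nm) change over 60 s gave rate.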
An asterisk follows results filed as active; ? = inconclusive. In the library only some 2.6% were active in any assay of this set; here they are far more common. Calls follow the shape of the dose curve; as a rule, active = well fitted curve in the direction sought with a large enough effect; inconclusive = small, poorly fitted or top-dose-only effect, or another doubt; inactive = no such curve, though single readings can be large; an effect the other way counts as inactive or inconclusive. Potency is read from the fitted curve at half-maximal effect.

SMILES	Cruzain inh noDet	Cruzain Triton
CSC(=[SH+])N=N/C(=C1/C=CC=CN1)c1ccccn1.[Cu][Br]	0%	0%
C#CCOCCOCCOCCNc1nc(N2CCN(C(=O)[C@H]([C@@H](C)CC)n3cc(CCCN=C(N)N)nn3)CC2)nc(N2CCN(C(=O)[C@H](CCCCN)n3cc(CCCC)nn3)CC2)n1	?	25µM*
COCCCNC(=O)c1ccc2c(c1)N=C(C)c1c(C)ccc(C)c1S2	?	-7%
COc1ccc(S(=O)(=O)NCCc2csc3nc(-c4ccc(OC)c(OC)c4)nn23)cc1C	22%	-3%
COCCCNC(=O)c1cc2c(=O)n3cccc(C)c3nc2n(C(C)C)c1=N	?	25µM*
CCNc1ncc2nc(-c3cccs3)c(=O)n(Cc3cccs3)c2n1	2%	0%
Cc1sc(NC(=O)CSc2nnc(COc3ccc(Cl)cc3)n2C)c(C#N)c1C	25µM*	1%
Cc1cccc(NC(=O)c2ccc(-c3ccccc3)s2)c1	-22%	-10%
COc1ccc(-c2nc(-c3ccccc3)c(-c3cc([N+](=O)[O-])ccc3C)[nH]2)cc1O	7%	-4%
Cc1onc(-c2c(F)cccc2Cl)c1C(=O)OCC(=O)NC(c1ccccc1)c1ccccc1	32µM*	-4%
COc1ccc(N(C)S(=O)(=O)c2cccc(C(=O)OCC(=O)Nc3sc4c(c3C#N)CCCCC4)c2)cc1	13µM*	1%
Cc1ccccc1CN1c2ccccc2-c2nc(SCC(=O)c3ccc(Cl)cc3)ncc2S1(=O)=O	-15%	1%
O=C1C(=Cc2ccco2)C(=O)c2ccccc21	-5%	-4%
CCN(CC)c1ccc(NC(=O)/C=C\c2ccccc2Cl)cc1	25µM*	-10%
Cc1ccc(-n2c(=S)[nH]c3nc4c(cc3c2=O)COC(C)(C)C4)cc1	?	-3%
COP(=O)(OC)c1nc(-c2cccc3ccccc23)oc1NCCc1ccccc1	?	25µM*
Cn1cc(-c2cc3n(n2)CCC(=O)N3CCCC(=O)Nc2ccc(F)cc2F)c2ccccc21	?	-3%
CCC(=O)Oc1oc(-c2ccccc2)nc1C=Nc1ccccc1OC	-15%	-18%
CC1CCN(C(=O)c2cc3c(=O)n(C)c4cc(Cl)ccc4c3s2)CC1	16%	3%
Nc1c(C(=O)NCCCc2ccccc2)c2nc3ccccc3nc2n1Cc1cccs1	6.3µM*	6%
COc1ccc(OC)c(NC(=O)c2cccn2-c2nnc(N3CCCCC3)s2)c1	-29%	-2%
Cc1ccc(-n2ncc3c(N4CCC(C)CC4)ncnc32)cc1C	-1%	0%
CCS(=O)(=O)n1nc(-c2ccc(C)cc2)nc1N	-1%	-2%
COc1ccc(/C=N/OC/C(O)=C(\C#N)c2nc3ccccc3[nH]2)cc1	-29%	2%
COc1ccc(-c2noc(-c3ccc(NC(C)c4ccccc4)c([N+](=O)[O-])c3)n2)cc1OC (stereo unspecified)	13µM*	-5%
SMILES	Cruzain inh noDet	Cruzain Triton
CCN1C(c2ccccc2)=C(c2ccccc2)S/C1=C/C=C1\SC(=S)N(C)C1=O	10µM*	-6%
C/C(=C\C(=O)c1ccc(F)cc1)Nc1ccc(N2CCOCC2)cc1	-12%	0%
O=C1CN2CCN(CC2)CC(=O)Nc2ccc(cc2)S(=O)(=O)c2ccc(cc2)NC(=O)CN2CCN(CC2)CC(=O)Nc2ccc(cc2)S(=O)(=O)c2ccc(cc2)N1	3.2µM*	3.2µM*
CCS(=O)(=O)N1CCc2cc(C(=O)Nc3ccc(Br)cc3F)ccc21	-12%	8%
COc1ccc(-n2ncc(C(=O)Nc3ccc4c(c3)OCCO4)c2C2CCN(C(=O)OC(C)(C)C)CC2)cc1	-9%	-8%
Cc1cccn2c(=O)c3cc(C(=O)NCC4CCCO4)c(=N)n(Cc4cccnc4)c3nc12 (stereo unspecified)	?	22µM*
N#C/C(=C\c1ccc(N2CCCCC2)c([N+](=O)[O-])c1)c1nn(-c2ccccc2)c(N)c1C#N	20µM*	-4%
N#Cc1c(NC(NC(=O)c2ccco2)C(=O)c2ccccc2)sc2c1CCCC2 (stereo unspecified)	25µM*	-4%
C=CCn1c(=O)c2ccc(C(=O)NCc3ccccc3)cc2n(Cc2ccc(Cl)cc2)c1=O	-28%	-4%
O=C(Nc1nc2c(s1)CCCC2)c1cccnc1	-12%	-5%
CCOC(=O)c1ccc(S(=O)(=O)NCC(c2ccc(N(C)C)cc2)c2c[nH]c3ccccc23)cc1 (stereo unspecified)	?	-4%
CC(=O)c1cccc(Nc2ccc3cc(S(=O)(=O)N4CCCC4)ccc3n2)c1	13µM*	-7%
COc1ccc(Nc2nnc(SCc3cc([N+](=O)[O-])cc4c3OCOC4)s2)cc1	20µM*	0%
Cc1ccc(/C=C/C(=O)OCC(=O)Nc2ccccc2Sc2ccccc2)cc1	13µM*	-6%
O=C(NCc1ccccc1)C1CCN(S(=O)(=O)c2ccc3c(c2)CCCN3C(=O)C2CCC2)CC1	1%	-3%
CCCn1c2ccccc2c2cnn(CC(=O)NCc3ccc(OC)cc3)c(=O)c21	-3%	2%
O=C(c1ccco1)c1cc2c(ccc3ccccc32)oc1=O	-4%	4%
COc1ccc(-c2cc(C(=O)OCC(=O)c3cccc([N+](=O)[O-])c3)c3cc(C)ccc3n2)cc1	10µM*	1%
COc1ccc(NC(=O)Cn2cc(S(=O)(=O)c3ccc(C)cc3)c(=O)c3ccccc32)cc1OC	?	-6%
Cc1c([N+](=O)[O-])cc(C(=O)Oc2ccc(Br)cc2C(=S)N2CCCCC2)cc1[N+](=O)[O-]	25µM*	-2%
CCOc1ccc(-c2nonc2NC(=O)c2oc3ccc(Cl)cc3c2C)cc1	-6%	2%
CCCCC(=O)Nc1nc(C)c(-c2csc(Nc3ccccc3OC)n2)s1	?	-3%
Cc1ccc(S(=O)(=O)CC#CCOC(=O)c2ccc([N+](=O)[O-])cc2)cc1	13µM*	14µM*
CCOc1ccccc1CNC(=O)c1cc2c(=O)n(Cc3ccccc3)ccc2nc1C	?	2%
COc1ccc(CNC(=O)c2ccc3c(c2)N(Cc2ccccc2F)C(=O)c2ccccc2S3(=O)=O)cc1	25µM*	-1%
SMILES	Cruzain inh noDet	Cruzain Triton
CCc1ccc(-n2c(C)nc3cc(C(=O)NCCc4ccccc4)ccc32)cc1	13%	0%
COc1ccccc1NC(=O)c1cc2c([nH]c1=O)CC(C)(C)CC2=O	-6%	-5%
O=C(COC(=O)CNC(=O)c1ccc(Br)o1)Nc1ccc2c(c1)OCCO2	11%	-1%
C[C@]12C[C@@](C)(C=C1/C=C/c1ccc(C(F)(F)F)cc1)C(=O)C[C@H]2c1ccc(C(F)(F)F)cc1	-2%	-3%
O=c1[nH]c2ccccc2nc1C(Cl)c1ccccc1 (stereo unspecified)	-15%	-2%
COc1ccccc1NS(=O)(=O)c1ccc(C)c(NC(=O)c2ccc(S(=O)(=O)N3CCCCCC3)cc2)c1	32µM*	-1%
Cc1ccc2ccc3cc(C(=O)Nc4ccc(C)c(F)c4)nc3c2[nH]1	?	8.9µM*
CC1CCCO1 (stereo unspecified)	-10%	-1%
CC1CCCN(c2ccc(/C=C(\C#N)c3nn(-c4ccccc4)c(N)c3C#N)cc2[N+](=O)[O-])C1 (stereo unspecified)	-29%	-4%
COc1ccc(S(=O)(=O)N2CCCCC2)cc1	5%	-2%
O=c1c(/C=N/Nc2ccccc2)c(Sc2nnnn2-c2ccccc2)nc2ccccn12	16µM*	-6%
